Test results taken from PubChem BioAssay.
Active and inactive are the calls of the source. Unless noted, no rule for the calls is given here.

Assays:
[1] = HepG2 liver cancer cell viability effects, profiling panel, resazurin fluorescence, 24 h, PK04 Diversity Set (AID 1172); details: higher = more signal
[2] = basal S. cerevisiae growth modulation, no modifier, primary screen, OD600, strain BY4716, 24 h, basal condition (AID 1173); details: OD600, 24 h, higher = more signal, called active from +8 up or from −8 down
[3] = MM1S myeloma cell viability, profiling panel, resazurin fluorescence, basal, 24 h, PK04 Diversity Set (AID 1174); details: higher = more signal, called active from +8 up or from −8 down;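 also: MM1S multiple myeloma cell line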
[4] = target: Dihydroorotate dehydrogenase (quinone), mitochondrial (Plasmodium falciparum (isolate 3D7)) (UniProt Q08210); assay: PfDHODH enzyme inhibitors, primary screen, biochemical, C-terminal His tag, absorbance 600 nm (AID 1175); details: DCIP absorbance 600 nm, higher = more signal, called active from +8 up or from −8 down;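 also: recombinant parasite enzyme with a five histidine tag at its C terminus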
Dihydroorotate dehydrogenase (quinone), mitochondrial (Plasmodium falciparum (isolate 3D7)), sequence (Q08210 whole entry, looked up): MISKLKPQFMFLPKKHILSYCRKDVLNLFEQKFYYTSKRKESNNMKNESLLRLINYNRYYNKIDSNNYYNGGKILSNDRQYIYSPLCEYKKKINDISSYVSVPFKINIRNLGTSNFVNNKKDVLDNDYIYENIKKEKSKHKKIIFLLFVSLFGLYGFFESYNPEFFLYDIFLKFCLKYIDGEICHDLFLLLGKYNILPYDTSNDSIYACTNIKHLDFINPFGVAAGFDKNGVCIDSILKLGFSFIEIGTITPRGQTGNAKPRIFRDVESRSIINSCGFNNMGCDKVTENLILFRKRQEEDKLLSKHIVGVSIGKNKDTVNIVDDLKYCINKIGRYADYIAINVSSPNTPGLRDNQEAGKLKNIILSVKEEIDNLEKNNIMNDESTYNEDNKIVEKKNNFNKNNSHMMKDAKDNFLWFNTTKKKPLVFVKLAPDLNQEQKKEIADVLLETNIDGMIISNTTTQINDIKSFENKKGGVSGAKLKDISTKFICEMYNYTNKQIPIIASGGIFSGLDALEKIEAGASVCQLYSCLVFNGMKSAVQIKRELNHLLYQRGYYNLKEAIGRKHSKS

[5] = P. aeruginosa biofilm formation inhibitors, primary screen, strain PAO1, LB-PBS medium, absorbance 600 nm (AID 1176); details: P. aeruginosa PAO1 growth/biofilm, A600, 12 h; higher = more signal
[6] = S. cerevisiae RM11-1a growth modifiers, primary screen, strain RM11-1a, OD600, basal, 24 h (AID 1177); details: OD600, 24 h, higher = more signal, called active from +8 up or from −8 down;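 also: cultures grown under basal conditions with no added stressor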
[7] = E. coli acrAB mutant growth effects, primary screen, E. coli filamentation inducers, strain DRC39, OD650, 24 h (AID 1178); details: higher = more signal, called active from +8 up or from −8 down;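 also: growth measured as culture turbidity by optical density at 650 nm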
[8] = E. coli acrAB mutant growth effects, primary screen, E. coli filamentation inducers, strain DRC39, OD650, 48 h (AID 1179);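 also: screen aims at cell division blockers that make cells filament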; details: E. coli DRC39 delta-acrAB growth, higher = more signal, called active from +8 up or from −8 down
[9] = RPMI8226 myeloma cell viability, profiling panel, resazurin fluorescence, basal, 24 h, PK04 Diversity Set (AID 1180); details: higher = more signal;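 also: RPMI8826 multiple myeloma cell line at 5000 cells per well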
[10] = target: E3 ubiquitin-protein ligase XIAP (Homo sapiens) (UniProt P98170); assay: XIAP binders, primary screen, biophysical, small-molecule microarray, fluorescence 635 nm (AID 1181); details: small-molecule microarray binding, higher = more signal;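 also: score merges 667 nm emission and signal to noise over triplicate slides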
E3 ubiquitin-protein ligase XIAP (Homo sapiens), sequence (P98170 whole entry, looked up): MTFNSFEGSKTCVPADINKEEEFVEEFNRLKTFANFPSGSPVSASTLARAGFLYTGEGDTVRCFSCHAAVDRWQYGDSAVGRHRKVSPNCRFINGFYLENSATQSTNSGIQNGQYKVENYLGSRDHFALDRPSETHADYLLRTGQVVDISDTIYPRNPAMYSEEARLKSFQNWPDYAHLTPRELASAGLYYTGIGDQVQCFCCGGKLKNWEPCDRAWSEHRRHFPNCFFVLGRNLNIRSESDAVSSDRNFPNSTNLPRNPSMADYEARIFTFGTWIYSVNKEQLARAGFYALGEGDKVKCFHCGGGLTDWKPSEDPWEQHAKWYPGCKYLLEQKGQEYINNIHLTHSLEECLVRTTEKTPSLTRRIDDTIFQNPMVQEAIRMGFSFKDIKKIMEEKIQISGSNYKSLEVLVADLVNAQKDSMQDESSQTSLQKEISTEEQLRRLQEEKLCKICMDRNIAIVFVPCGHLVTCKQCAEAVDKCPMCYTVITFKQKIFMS

[11] = system: XIP peptide (Xip251-270) binding; assay: small-molecule binders of XIP peptide, primary screen, biochemical, small-molecule microarray, fluorescence 635/667 nm, 0.1 µg/mL protein (AID 1182); details: fluorescent protein binding, 635 nm, higher = more signal, called active from +8 up or from −8 down
XIP peptide (Xip251-270) = assay: small-molecule binders of XIP peptide, primary screen, biochemical, small-molecule microarray, fluorescence 635/667 nm, 0.5 µg/mL protein (AID 1183); details: small-molecule microarray binding, fluorescence 635 nm; higher = more signal
[12] = Plasmodium falciparum growth inhibition, primary screen, strain 3D7, DAPI fluorescence, 100 nL (AID 1184);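 also: parasites grown inside human red blood cells in medium with human serum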; details: P. falciparum 3D7 growth, 3 d, higher = more signal
[13] = target: Homeobox protein Hox-A13 (Mus musculus) (UniProt Q62424); assay: inhibitors of HoxA13-DNA binding, primary screen, biochemical, fluorescence polarization, labeled oligonucleotide (AID 1185); details: 15 min, higher = more signal, called active from +8 up or from −8 down
Homeobox protein Hox-A13 (Mus musculus), sequence (Q62424 whole entry, looked up): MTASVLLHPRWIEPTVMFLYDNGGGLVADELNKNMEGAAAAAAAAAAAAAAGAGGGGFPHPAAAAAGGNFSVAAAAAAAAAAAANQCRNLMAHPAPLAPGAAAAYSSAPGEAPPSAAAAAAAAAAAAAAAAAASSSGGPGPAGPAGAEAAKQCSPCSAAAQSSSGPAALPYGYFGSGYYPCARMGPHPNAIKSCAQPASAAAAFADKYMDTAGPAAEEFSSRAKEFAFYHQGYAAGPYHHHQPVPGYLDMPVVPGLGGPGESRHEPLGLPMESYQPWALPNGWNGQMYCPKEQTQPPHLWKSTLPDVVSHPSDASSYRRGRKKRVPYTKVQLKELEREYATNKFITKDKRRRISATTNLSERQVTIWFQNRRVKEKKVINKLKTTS

[14] = inhibitors of hydroxyurea-induced Chk1 phosphorylation, primary screen, imaging, HeLa, phospho-Chk1 antibody, percent positive cells (AID 1186); details: hydroxyurea-induced phospho-Chk1 immunofluorescence imaging, higher = more signal
[15] = inhibitors of hydroxyurea-induced Chk1 phosphorylation, primary screen, imaging, HeLa, phospho-Chk1 nuclear intensity (AID 1187); details: hydroxyurea-induced phospho-Chk1 immunofluorescence imaging, higher = more signal

Structure (SMILES)	z-score [1]	z-score [2]	z-score [3]	composite z-score [4]	z-score [5]	z-score [6]	z-score [7]	z-score [8]	z-score [9]	composite z-score [10]	composite z-score [11]	composite z-score (XIP peptide (Xip251-270))	z-score [12]	z-score [13]	z-score [14]	z-score [15]
CCCCCN1CC=CC23O[C@@H]4C=CCOC(=O)[C@@H]4[C@H]2C(=O)N(C(C)CO)[C@@H]3C1=O (stereo partly drawn)	0.0677	-0.738 (inactive)	-0.278 (inactive)	-0.478 (inactive)	0.77 (inactive)	-1.16 (inactive)	-0.232 (inactive)	-0.443 (inactive)	0.003	-0.269	0.379 (inactive)	-0.0756	0.795	-4.96 (inactive)	0.719 (inactive)	0.149 (inactive)
COc1ccc(C#Cc2ccc3c(c2)[C@]2(C(=O)N3)[C@H](c3ccc(O)cc3)N3[C@H](c4ccccc4)[C@H](c4ccccc4)OC(=O)[C@H]3[C@@H]2C(=O)N2CCc3cc(OC)c(OC)cc3C2)cc1	0.449	1.14 (inactive)	-0.309 (inactive)	-0.103 (inactive)	1.37 (inactive)	0.816 (inactive)	-0.101 (inactive)	0.304 (inactive)	-0.333	-0.0582	0.409 (inactive)	0.465	-2	-1.17 (inactive)	-0.0377 (inactive)	-0.187 (inactive)
CC(C)CNC(=O)[C@@]1(Cc2ccccc2I)c2ccccc2C(=O)N(Cc2ccccc2C(F)(F)F)[C@H]1c1ccc(CO)cc1	-0.165	0.428 (inactive)	-0.0663 (inactive)	0.366 (inactive)	-0.0528 (inactive)	0.0567 (inactive)	-0.188 (inactive)	0.588 (inactive)	-0.0359	-0.271	1.43 (inactive)	0.875	-0.538	-1.78 (inactive)	0.172 (inactive)	0.345 (inactive)
Cc1ccc([C@H]2C(C(=O)O)=CCN2S(=O)(=O)c2ccc(C)cc2)cc1	-0.585	0.292 (inactive)	-0.81 (inactive)	-0.381 (inactive)	-0.088 (inactive)	-0.114 (inactive)	-0.429 (inactive)	-0.392 (inactive)	-0.325	0.296	-0.609 (inactive)	0.66	0.546	-2.98 (inactive)	0.586 (inactive)	-0.222 (inactive)
CN(C)CCCCNC(=O)[C@@H]1C[C@@H]2C(=O)N[C@@H](CCCCN)C(=O)N2[C@@H]1c1ccc(O)cc1	0.637	1.43 (inactive)	0.832 (inactive)	0.0724 (inactive)	0.833 (inactive)	2.32 (inactive)	0.499 (inactive)	1.1 (inactive)	0.918	-0.131	1.09 (inactive)	0.881	-1.8	1.46 (inactive)	0.128 (inactive)	-0.115 (inactive)
O=C1C2C=CC(C(O)c3cc(C(F)(F)F)cc(C(F)(F)F)c3)N(Nc3ccccc3)C2C(=O)N1c1ccccc1 (stereo not drawn)	-0.621	-3.15 (inactive)	-1.87 (inactive)	0.399 (inactive)	1.41 (inactive)	0.596 (inactive)	-0.921 (inactive)	-0.284 (inactive)	-2.49	0.0191	0.926 (inactive)	0.197	0.0018	-2.82 (inactive)	0.0811 (inactive)	-0.017 (inactive)
NC(=O)NCC#Cc1ccc2c(c1)[C@]1(C(=O)N2)[C@H](C(=O)O)[C@H]2C(=O)O[C@H](c3ccccc3)[C@H](c3ccccc3)N2[C@@H]1c1ccc(O)cc1	0.891	-0.0841 (inactive)	0.587 (inactive)	-1.63 (inactive)	0.393 (inactive)	0.0591 (inactive)	-0.131 (inactive)	-0.0796 (inactive)	0.902	0.0043	0.88 (inactive)	0.275	0.137	-5.06 (inactive)	0.0315 (inactive)	0.118 (inactive)
[N-]=[N+]=Nc1ccccc1C[C@]1(C(=O)N2CCCCC2)COC(c2ccc(OCCCO)cc2)=N1	0.508	-1.44 (inactive)	-0.823 (inactive)	1.78 (inactive)	-0.248 (inactive)	0.266 (inactive)	1.18 (inactive)	0.344 (inactive)	0.552	0.054	1.98 (inactive)	0.204	-2.29	-6.17 (inactive)	0.118 (inactive)	-0.232 (inactive)
CN(C)C(=O)[C@]1(Cc2ccccc2)N=C(c2ccc(OCCCO)cc2)O[C@@H]1c1ccccc1N=[N+]=[N-]	-0.274	-1.43 (inactive)	-2.64 (inactive)	0.9 (inactive)	-0.0837 (inactive)	1.29 (inactive)	0.349 (inactive)	0.908 (inactive)	-2.58	0.237	0.79 (inactive)	0.708	-2.31	-5.85 (inactive)	-0.366 (inactive)	-0.903 (inactive)
COCC(=C=CC[C@H](O)c1ccccc1OCCO)CCO	-0.504	-0.547 (inactive)	-0.251 (inactive)	-0.799 (inactive)	0.26 (inactive)	0.338 (inactive)	-0.135 (inactive)	-0.113 (inactive)	-0.672	-0.252	2.87 (inactive)	-0.501	-0.549	-2.98 (inactive)	0.387 (inactive)	-0.186 (inactive)
CCCCN1CC=CC23O[C@@H]4/C=C\CCCOC(=O)C4[C@H]2C(=O)N(CCCO)[C@@H]3C1=O (stereo partly drawn)	0.426	0.129 (inactive)	0.31 (inactive)	0.119 (inactive)	0.55 (inactive)	-1.39 (inactive)	-0.0564 (inactive)	-0.314 (inactive)	0.309	-0.31	1.48 (inactive)	0.737	0.651	-5.29 (inactive)	0.267 (inactive)	0.576 (inactive)
C=CC[C@]1(C(N)=O)COC(c2ccc(OCCCO)cc2)=N1	1.4	0.412 (inactive)	-0.801 (inactive)	0.94 (inactive)	-0.814 (inactive)	0.75 (inactive)	1.12 (inactive)	1.83 (inactive)	0.679	-0.095	-0.539 (inactive)	-0.0487	0.668	-0.063 (inactive)	-0.551 (inactive)	-0.351 (inactive)
COc1ccc(C(=O)Nc2cccc(CN3C(=O)[C@]4(O[C@H](CCn5cc(CCO)nn5)[C@@H]([Si](C)(C)c5ccc(OC)cc5)[C@@H]4C)c4ccccc43)c2)cc1	-6.31	-7.34 (inactive)	-9.11 (active)	2.2 (inactive)	1.12 (inactive)	4 (inactive)	0.216 (inactive)	-0.883 (inactive)	-6.19	-0.173	-0.16 (inactive)	0.249	-2.72	-4.83 (inactive)	-0.745 (inactive)	-2.04 (inactive)
N#Cc1ccc(C(O)C2C=CC3C(=O)N(c4ccccc4)C(=O)C3N2Nc2ccccc2F)cc1 (stereo not drawn)	1.46	-2.13 (inactive)	0.55 (inactive)	0.775 (inactive)	0.0083 (inactive)	-0.402 (inactive)	-0.227 (inactive)	0.692 (inactive)	0.148	0.205	0.339 (inactive)	0.749	-0.85	-3.57 (inactive)	-0.395 (inactive)	-0.0743 (inactive)
CC(C)CCC[C@@H](C)[C@H]1CC[C@@]2(C)C3=C(CC[C@]12C)[C@@]1(C)CC[C@H](OC(=O)c2ccc(C(F)(F)F)nc2)C(C)(C)C1CC3 (stereo partly drawn)	0.305	-0.473 (inactive)	0.175 (inactive)	-1.08 (inactive)	0.188 (inactive)	-2.03 (inactive)	0.634 (inactive)	0.762 (inactive)	0.605	-0.161	0.106 (inactive)	-0.176	-0.145	-1.23 (inactive)	-0.887 (inactive)	-0.365 (inactive)
COc1ccc([C@H]2C[C@H]3C(Br)=C[C@@]2(CO)C(=O)[C@]32CO2)cc1	0.231	-4.42 (inactive)	-0.445 (inactive)	-0.174 (inactive)	0.118 (inactive)	-0.121 (inactive)	-0.0919 (inactive)	-0.0065 (inactive)	-0.384	0.0009	-0.358 (inactive)	-0.311	0.951	-1.05 (inactive)	-0.0281 (inactive)	0.202 (inactive)
O=C(CS)NCCCCCNC(=O)[C@@H]1C[C@@H]2C(=O)NCC(=O)N2[C@@H]1c1ccc(O)cc1	-0.701	0.272 (inactive)	-1.06 (inactive)	0.424 (inactive)	1.5 (inactive)	-0.0231 (inactive)	-0.401 (inactive)	-1.04 (inactive)	-0.492	-0.0536	0.366 (inactive)	0.352	-1.16	-1.43 (inactive)	0.258 (inactive)	0.425 (inactive)
COCCOC(=O)N1C(=O)[C@@]2(c3ccccc31)[C@H](c1ccc(OCCO)cc1)N1[C@H](c3ccccc3)[C@H](c3ccccc3)OC(=O)[C@H]1[C@@H]2C(=O)N1CCc2cc(OC)c(OC)cc2C1	-0.14	1.57 (inactive)	0.102 (inactive)	-2.08 (inactive)	1.79 (inactive)	2.94 (inactive)	0.43 (inactive)	0.736 (inactive)	0.994	-0.153	0.933 (inactive)	0.919	-2.15	2.01 (inactive)	0.147 (inactive)	0.0081 (inactive)
